# Laboratory results published in PubChem BioAssay (NCATS).
# Records with an inconclusive call do not appear. Active and inactive are the calls of the source. Calls follow the shape of the dose curve; as a rule, active = well fitted cell-killing curve with a large enough effect; inconclusive = small, poorly fitted or top-dose-only effect; inactive = flat fitted curve, though single readings scatter.
# Assay: qHTS of pediatric cancer cell lines to identify multiple opportunities for drug repurposing: Confirmatory screen for SK-N-SH cells (AID 1347129);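 also: cells exposed to compound for 48 h before viability read; nearly all actives have a fitted effect of over 60% in size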;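 as to activity change, negative = cytotoxic: plate controls were DMSO for no effect and bortezomib control for full effect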
# Conditions: SK-N-SH neuroblastoma cell viability; series mostly up to 46.1 µM; activity change, negative = cytotoxic: at the top concentration
# In short: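 Viability after 48 h compound treatment at 37C, 500-1,000 cells/well, read as ATP luminescence with CellTiter-Glo. Primary screens used 11-point (MIPE, 0.78 nM-46 µM) or 8-point (NPC, 0.59 nM-46 µM) final concentrations; follow-up screens used 11-point dilutions.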
# Potency is read from the fitted curve at half-maximal effect.
Compound,"activity change, negative = cytotoxic",Potency
CN(C)C(=O)Nc1ccc(Cl)c(Cl)c1,-7.56% (inactive),
CCCCCCCCCCCCOCCOCCOCCOCCOCCOCCOCCOCCOCCO,4.03% (inactive),
CCN1/C(=C/C=C/c2sc3ccccc3[n+]2CC)Sc2ccccc21,,2290 nM (active)
C=C[C@@]1(C)CC(=O)[C@]2(O)[C@@]3(C)[C@@H](O)CCC(C)(C)[C@@H]3[C@H](O)[C@H](OC(C)=O)[C@@]2(C)O1,-11.5% (inactive),
CCN[C@@H]1C[C@H](N)[C@@H](OC2OC(CN)=CCC2N)[C@H](O)[C@H]1O[C@H]1OC[C@](C)(O)[C@H](NC)[C@H]1O (some centres undefined),6.98% [at 0.558 µM] (inactive),
CC1CCc2c(N3CCC(O)CC3)c(F)cc3c(=O)c(C(=O)O)cn1c23 (centres undefined),-0.97% (inactive),
O=[N+]([O-])c1ccc(/C=N\O)o1,-3.02% (inactive),
C[C@@]12C(=O)OC(=O)[C@]1(C)C1CCC2O1,4.61% (inactive),
CCCCCCCCCCC[C@@H](C[C@@H]1OC(=O)[C@H]1CCCCCC)OC(=O)[C@H](CC(C)C)NC=O,-0.86% (inactive),
COc1ccc(C(=O)c2ccccc2)c(O)c1,-5.23% (inactive),
O=C(Oc1cccc2cccnc12)c1ccccc1,-5.92% (inactive),
NC(N)=NN=C(/C=C/c1ccc([N+](=O)[O-])o1)/C=C/c1ccc([N+](=O)[O-])o1,,2350 nM (active)
CCN(CC)CCOc1ccc2c(c1)C(=O)c1cc(OCCN(CC)CC)ccc1-2,,18700 nM (active)
C[C@H]1O[C@@H](O[C@H]2CC[C@@]3(C)[C@H](CC[C@@H]4[C@@H]3C[C@@H](O)[C@]3(C)[C@@H](C5=CC(=O)OC5)CC[C@]43O)C2)C[C@H](O)[C@@H]1O[C@H]1C[C@H](O)[C@H](O[C@H]2C[C@H](O)[C@H](O[C@@H]3O[C@H](CO)[C@@H](O)[C@H](O)[C@H]3O)[C@@H](C)O2)[C@@H](C)O1,,332 nM (active)
